LmPK inhibitor = blocks Leishmania mexicana pyruvate kinase activity | purified LmPK, Kinase-Glo ATP luminescence, 1 h | Potency, µM (series often up to 57.5 µM), without a hit: at the top dose activity change, negative = inhibition, hits mostly inhibitors | 290,000 compounds, 0.37% hits; further: potency means the concentration at half of the fitted maximal effect
Target sequence (Q27686 whole entry, looked up): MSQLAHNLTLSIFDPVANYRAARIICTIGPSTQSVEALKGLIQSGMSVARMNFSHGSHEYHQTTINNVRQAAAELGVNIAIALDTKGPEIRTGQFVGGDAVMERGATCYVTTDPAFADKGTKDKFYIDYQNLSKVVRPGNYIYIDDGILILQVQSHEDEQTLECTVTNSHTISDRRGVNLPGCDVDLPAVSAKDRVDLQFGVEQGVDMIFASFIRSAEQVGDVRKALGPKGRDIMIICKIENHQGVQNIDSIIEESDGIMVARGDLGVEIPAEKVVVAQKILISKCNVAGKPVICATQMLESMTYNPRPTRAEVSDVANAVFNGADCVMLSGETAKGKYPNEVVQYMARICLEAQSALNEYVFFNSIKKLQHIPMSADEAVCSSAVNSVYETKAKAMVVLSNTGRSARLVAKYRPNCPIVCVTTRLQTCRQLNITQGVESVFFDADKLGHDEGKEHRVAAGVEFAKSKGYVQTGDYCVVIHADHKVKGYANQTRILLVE
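0.1 nM LmPK, 0.5 mM PEP, 0.1 mM ADP; 50 mM imidazole pH 7.2, 7 mM MgCl2, 50 mM KCl; 1 h RT. Kinase-Glo luminescence readout, normalized to no-enzyme (full inhibition) and uninhibited wells.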
VACV mCherry inh = inhibitors of vaccinia virus infection (mCherry reporter signal) | Vaccinia virus mCherry reporter infection, fluorescence | 310,000 compounds, 0.63% hits | Potency, µM (top dose mostly 36.5 µM), for the others: at the highest dose activity change, negative = inhibition, usual class: inhibitors; calls by dose curve; tested in A549 cells; further: potency means the concentration at half of the fitted maximal effect; nearly all actives have a fitted effect of over 35% in size
Vaccinia Venus = inhibitors of vaccinia virus (Venus reporter); AID 720580; Vaccinia virus Venus reporter expression, fluorescence; Potency, µM (top dose mostly 36.5 µM), for inactives: at the top dose activity change, negative = inhibition, most hits filed as inhibitors; 330,000 compounds, 0.46% hits; calls by dose curve; tested in A549 cells; further: potency means the concentration at half of the fitted maximal effect; nearly all actives have a fitted effect of over 30% in size
HCMV antiviral = inhibitors of human cytomegalovirus. activity change, negative = inhibition, % at 57.5 µM. AID 1259415. 410,000 compounds, 4.5% hits. HFF cells, HCMV-luciferase reporter, 72 h; hits give low values; in the data active means activity change below about -60%; inconclusive means no clear call, values can overlap the other calls; inactive means above about -39%
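After 16 h attachment at 37C, HFF cells received test compound and HCMV-luciferase (1 PFU/cell); reporter luminescence read 72 h later, data normalized against buffer-only and known inhibitor Salinomycin.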
TbPYK inhibitor = inhibitors of Trypanosoma brucei pyruvate kinase; Q57TT1; TbPYK enzyme, Kinase-Glo Plus ATP luminescence, 45 min; Potency, µM (top dose mostly 76.8 µM), for the others: at the top dose activity, negative = inhibition, actives largely listed as inhibitors; 410,000 compounds, 0.12% hits; AID 624173; further: potency means the concentration at half of the fitted maximal effect; nearly all actives have a fitted effect of over 50% in size
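Screened from lowest to highest concentration, compounds were pinned into TbPYK/substrate mixtures, and ADP (130 uM final) was added. Plates sat at room temperature for 45 min prior to Kinase-Glo Plus detection by luminescence.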
* = called active by the depositor; i = inactive; ? = inconclusive; nt = no result shown; + = active, no number; ! = a repeat was not active; [ ] = remark or other dose. Most compounds without a hit are left out; they make up all but 5% or so of the library. Unless noted, the call rests on the fitted dose curve; in most records, active means well fitted curve in the direction sought with a large enough effect; inconclusive means small, poorly fitted or top-dose-only effect, or another doubt; inactive means no such curve, though single readings can be large; an effect the other way counts as inactive or inconclusive. On the % scale 0 is the no-effect control and ±100 the full control effect.

SMILES	LmPK inhibitor	VACV mCherry inh	Vaccinia Venus	HCMV antiviral	TbPYK inhibitor
O=C(CCS(=O)(=O)c1nc(-c2ccc3c(c2)OCO3)cc(C(F)(F)F)n1)Nc1ccc(F)c(Cl)c1	nt	-19%	-17%	-100*	3%
CN(C)CC(=O)N1c2ccccc2Sc2ccc(Cl)cc21	0%	?	1%	-64*	0%
CCC(C(=O)Nc1ccc(N2CCOCC2)c(S(=O)(=O)Nc2ccccc2OC)c1)c1ccccc1 (stereo unspecified)	nt	-27%	-23%	-81*	-10%
COC(=O)c1ccccc1NC(=O)c1ccc2c(c1)CCN2S(C)(=O)=O	nt	-17%	-9%	-16	1%
CC1CCN(c2nc3ccc(C(=O)NCc4ccc(Cl)cc4)cc3s2)CC1	nt	-15%	-7%	40	4%
Cc1cc(NS(=O)(=O)c2ccc(NC(=O)c3c(F)c(F)c(F)c(F)c3F)cc2)nc(C)n1	4%	28µM*	?	?	4%
NS(=O)(=O)c1cccc(NC(=O)COC(=O)CCC(=O)c2cccs2)c1	nt	nt	nt	-1	-13%
COc1ccccc1C(=O)/C=C/c1ccc(N2CCCCC2)c([N+](=O)[O-])c1	2%	?	?	-80*	-6%
O=C1/C(=C/c2ccc(O)c([N+](=O)[O-])c2)SC(=S)N1Cc1ccccc1	-7%	-4%	1%	-61*	-3%
O=C(CCNS(=O)(=O)c1ccccc1)Nc1ccccc1	0%	nt	nt	-37	4%
Nc1nonc1-n1nnc(C(=O)N/N=C/c2ccc(OCc3ccc(F)cc3)cc2)c1COc1ccccc1	0%	nt	nt	-73*	-5%
CC1OC1P(=O)(O)O (stereo unspecified)	nt	nt	nt	nt	2%
COc1ccccc1N1CSC2=C(C#N)C(c3ccc(SC)cc3)CC(=O)N2C1 (stereo unspecified)	-21%	15%	-5%	43	18µM*
COc1ccc(-n2ncc3c(=O)n(CC(=O)Nc4ccc5c(c4)OCCO5)cnc32)cc1	1%	-14%	-8%	-60*	0%
CC(C)CN(C(=O)COC(=O)C12CC3CC(CC(C3)C1)C2)c1c(N)n(Cc2ccccc2)c(=O)[nH]c1=O	nt	-1%	-19%	-84*	-5%
Cc1ccc(NC(=O)c2cccc(S(=O)(=O)N3CCCC3)c2)nc1	nt	-9%	-4%	6	5%
O=C(CCN1C(=O)/C(=C/c2ccccc2Cl)SC1=S)N1CCOCC1	8%	?	?	-38	-5%
COc1ccc(CNC(=O)Nc2ccc3c(c2)N(C)C(=O)c2ccccc2S3)cc1	nt	-16%	-22%	-28	0%
COc1ccc(NC(=O)C2Cc3c(-c4ccc(Cl)cc4)ccnc3O2)cc1OC (stereo unspecified)	nt	?	-19%	-78*	-2%
Cc1cccc(C(=O)N[C@H](C(=O)Nc2nc3ccccc3[nH]2)C(C)C)c1	-3%	nt	nt	-81*	-4%
CCCCCCC[n+]1ccc(/C=C/c2c[nH]c3ccccc23)c2ccccc21	nt	i	i	nt	nt
CN1c2ccccc2N(C)C1(C)c1ccccc1	-27%	40%	30%	-93*	?
O=C(/C=C/c1cccnc1)c1ccc(F)c(F)c1	-2%	-13%	-15%	67	8%
CC1CCN(S(=O)(=O)c2ccc3c(c2)oc(=O)n3CC(=O)O)CC1	nt	-9%	-6%	-15	2%
Cc1oc2ccc(O)c(CN(C)Cc3ccccc3)c2c1C(=O)Nc1ccccc1	nt	-5%	-22%	-81*	-13%
SMILES	LmPK inhibitor	VACV mCherry inh	Vaccinia Venus	HCMV antiviral	TbPYK inhibitor
O=[N+]([O-])c1ccc(/C=C/c2ccc3ccccc3n2)cc1	?	-14%	-6%	?	-16%
CC1(C(=O)NS(=O)(=O)c2cccs2)CCN1C(=O)c1ccccc1 (stereo unspecified)	nt	12%	0%	10	4%
Cc1cc(C)cc(NC(=O)CSc2nccn2-c2ccccc2)c1	nt	-17%	-13%	-6	2%
O=C(Nc1nnc(-c2ccccc2SCc2ccccc2F)s1)Nc1ccccc1F	-3%	i	0%	-61*	1%
Cc1ccc(C(=O)Nc2ccc3c(c2)OCO3)cc1	22µM*	-27%	-23%	30	-17%
COc1ccc(COC(=O)C2=C(C)NC(=O)NC2c2ccc(OC)cc2)cc1 (stereo unspecified)	7%	nt	nt	-64*	3%
COc1ccc(-c2nn(-c3ccccc3)cc2C(=O)N2CCN(S(=O)(=O)c3cccc(F)c3)CC2)cc1	nt	i	-15%	-9	-3%
Oc1ccccc1CNn1cnnc1	-5%	-6%[1.46 µM]	-12%	-100*	-7%
O=C(O)c1cc(-c2ccco2)nc2ccc(Br)cc12	3%	-11%	0%	-18	18µM*!
CC(C)(C)c1cc(CCC(=O)NCCc2ccccn2)cc(C(C)(C)C)c1O	-2%	-17%	-14%	-39	-6%
Cc1ccc(C(=O)NC(=C(Cl)Cl)S(=O)(=O)c2ccccc2)cc1	5%	nt	nt	-70*	-26%
Cn1nc(-c2ccccc2F)c2cc(C(=O)NCc3ccc(Cl)cc3)sc21	nt	-28%	-22%	-71*	-4%
Oc1ccc(CNc2ccccc2)c2cccnc12	26%	nt	nt	nt	2%
CN1/C(=C\C(=O)C[n+]2cccc(C(N)=O)c2)C(C)(C)c2ccccc21	0%	-28%	-4%	-33	-6%
C#CCNC(=O)C1=C[C@@H](c2csc3ccccc23)C[C@@H](OCc2ccc(CO)cc2)O1	9%	?	-16%	-17	1%
Cc1ccc(C(=O)NCC(=O)Nc2ccc3c(c2)CCC3)cc1	nt	i	11%	70	-2%
CCCn1ncc(OC)c(Cl)c1=O	-2%	nt	nt	-5	-5%
O=C(N/N=C/c1cc(Br)ccc1OC(=O)c1ccc(Br)cc1)c1ccncc1	0%	4.5µM*	?	-16	6%
Cc1cc(N/N=C/c2cccc([N+](=O)[O-])c2)nc(-n2nc(C)cc2C)n1	5%	i	-1%	?	-10%
COc1ccc([C@@]23Oc4cc(OC)cc(OC)c4[C@]2(O)[C@H](O)[C@H](C(=O)N(C)C)[C@H]3c2ccccc2)cc1	nt	+	0.0001µM*	-98*	2%
Cc1cccc(NC(=O)Cn2cc(C(=O)c3ccccc3)c3ccccc32)c1	nt	-15%	-22%	-80*	5%
CCN(CC)C(=O)CSc1nnc2nnc3cc(C)ccc3n12	6%	-13%	11%	-67*	0%
c1coc(CNc2ncnc3sc4c(c23)CCCCC4)c1	2%	-26%	-16%	-4	3%
CCSCc1nnc(SCC(=O)Nc2nc(C)cs2)n1C	4%	nt	nt	2	nt
Cc1ccc(C(=O)NC(C)c2ccc(-n3ccnc3)cc2)cc1S(=O)(=O)N1CCOCC1 (stereo unspecified)	nt	i	-14%	-97*	-2%
Cc1cc(C)c2c(n1)sc1c(=O)n(-c3cc(Cl)ccc3C)nnc12	nt	?	-27%	-60*	2%
CCOC(=O)N1CCN(S(=O)(=O)c2ccc(OCC(=O)OC)cc2)CC1	-5%	-2%	-12%	-78*	-6%
Cc1ccc(S(=O)(=O)N2CCCc3cc(NC(=O)c4ccc(F)c(F)c4)ccc32)cc1	nt	-10%	-20%	-18	3%
CCCS(=O)(=O)NCCc1sc2nc(-c3ccc(F)cc3)nn2c1C	nt	?	?	-71*	4%

High-throughput results: PubChem BioAssay, National Center for Advancing Translational Sciences (NCATS)
